ChEMBL document CHEMBL1961873, “Compounds: GSK PKIS; Assays: Nanosyn kinase panel” (2012)

How the values were obtained:
[1] = target: Sphingosine kinase 1 (Homo sapiens) (UniProt Q9NYA1); settings: at 1 µM;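 note: mean SPHK1 inhibition value reported from the GSK PKIS kinase panel screen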
[2] = target: T1, Sphingosine kinase 2 (Homo sapiens) (UniProt Q9NRA0); settings: at 0.1 µM
T1 sequence (whole entry): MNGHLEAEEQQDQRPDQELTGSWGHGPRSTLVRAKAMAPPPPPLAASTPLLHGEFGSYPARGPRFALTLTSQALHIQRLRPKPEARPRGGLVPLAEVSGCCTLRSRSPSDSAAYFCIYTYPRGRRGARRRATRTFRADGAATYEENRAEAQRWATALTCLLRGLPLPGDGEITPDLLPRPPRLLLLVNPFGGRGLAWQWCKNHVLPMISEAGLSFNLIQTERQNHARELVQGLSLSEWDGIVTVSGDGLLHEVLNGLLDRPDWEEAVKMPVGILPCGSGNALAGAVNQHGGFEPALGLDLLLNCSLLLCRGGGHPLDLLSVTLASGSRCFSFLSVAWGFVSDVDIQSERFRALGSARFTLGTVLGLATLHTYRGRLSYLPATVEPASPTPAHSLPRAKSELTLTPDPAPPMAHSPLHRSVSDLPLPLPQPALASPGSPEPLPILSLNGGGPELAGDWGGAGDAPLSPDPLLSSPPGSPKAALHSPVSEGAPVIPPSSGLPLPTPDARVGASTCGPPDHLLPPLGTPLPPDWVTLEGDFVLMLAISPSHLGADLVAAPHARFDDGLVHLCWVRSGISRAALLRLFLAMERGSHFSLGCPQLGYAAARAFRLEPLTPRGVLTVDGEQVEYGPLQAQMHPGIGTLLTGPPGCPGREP

[3] = target: T1, Sphingosine kinase 2 (Homo sapiens); settings: at 1 µM
[4] = target: Casein kinase II subunit alpha (Homo sapiens) (UniProt P68400); settings: at 0.1 µM
[5] = target: Casein kinase II subunit alpha (Homo sapiens) (UniProt P68400); settings: at 1 µM
[6] = target: T2, Inhibitor of nuclear factor kappa-B kinase subunit alpha (Homo sapiens) (UniProt O15111); settings: at 0.1 µM
T2 sequence (whole entry): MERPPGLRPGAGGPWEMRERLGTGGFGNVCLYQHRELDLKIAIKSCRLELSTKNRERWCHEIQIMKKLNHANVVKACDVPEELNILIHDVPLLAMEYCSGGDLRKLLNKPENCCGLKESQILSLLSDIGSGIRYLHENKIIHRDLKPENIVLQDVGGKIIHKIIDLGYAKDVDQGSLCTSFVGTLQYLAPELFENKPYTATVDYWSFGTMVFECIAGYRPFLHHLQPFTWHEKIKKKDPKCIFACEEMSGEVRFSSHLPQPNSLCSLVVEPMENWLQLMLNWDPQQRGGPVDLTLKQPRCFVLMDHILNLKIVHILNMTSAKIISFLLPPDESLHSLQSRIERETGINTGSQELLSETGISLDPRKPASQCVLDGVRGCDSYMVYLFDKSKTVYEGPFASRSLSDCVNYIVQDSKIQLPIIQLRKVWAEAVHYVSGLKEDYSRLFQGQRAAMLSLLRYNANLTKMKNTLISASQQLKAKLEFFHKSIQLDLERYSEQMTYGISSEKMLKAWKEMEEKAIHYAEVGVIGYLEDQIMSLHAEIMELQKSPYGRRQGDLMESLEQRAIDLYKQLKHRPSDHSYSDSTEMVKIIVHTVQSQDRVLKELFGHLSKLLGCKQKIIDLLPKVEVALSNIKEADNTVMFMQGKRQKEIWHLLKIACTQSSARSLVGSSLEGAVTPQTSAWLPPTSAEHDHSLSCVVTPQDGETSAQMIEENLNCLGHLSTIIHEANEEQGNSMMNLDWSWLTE

[7] = target: T2, Inhibitor of nuclear factor kappa-B kinase subunit alpha (Homo sapiens); settings: at 1 µM
[8] = target: T3, Inhibitor of nuclear factor kappa-B kinase subunit beta (Homo sapiens) (UniProt O14920); settings: at 0.1 µM
T3 sequence (whole entry): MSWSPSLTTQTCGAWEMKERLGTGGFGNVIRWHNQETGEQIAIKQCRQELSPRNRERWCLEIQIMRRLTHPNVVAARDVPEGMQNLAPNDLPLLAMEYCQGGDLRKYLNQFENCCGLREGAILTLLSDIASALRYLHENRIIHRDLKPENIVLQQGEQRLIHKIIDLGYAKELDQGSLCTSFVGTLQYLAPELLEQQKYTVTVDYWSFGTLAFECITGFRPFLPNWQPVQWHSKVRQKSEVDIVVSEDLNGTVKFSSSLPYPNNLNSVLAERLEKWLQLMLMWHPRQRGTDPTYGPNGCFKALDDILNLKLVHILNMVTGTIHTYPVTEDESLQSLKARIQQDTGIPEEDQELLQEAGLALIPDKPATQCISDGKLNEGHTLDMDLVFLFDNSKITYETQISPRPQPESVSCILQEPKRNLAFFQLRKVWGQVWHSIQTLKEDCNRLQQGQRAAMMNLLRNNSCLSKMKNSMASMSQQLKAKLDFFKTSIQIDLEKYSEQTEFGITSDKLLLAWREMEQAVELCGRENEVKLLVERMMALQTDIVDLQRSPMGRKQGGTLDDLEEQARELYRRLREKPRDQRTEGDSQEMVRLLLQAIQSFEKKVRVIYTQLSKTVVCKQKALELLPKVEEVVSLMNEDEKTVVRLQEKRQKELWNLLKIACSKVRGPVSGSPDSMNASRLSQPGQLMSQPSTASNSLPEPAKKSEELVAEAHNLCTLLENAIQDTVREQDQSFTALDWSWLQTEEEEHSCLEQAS

[9] = target: T3, Inhibitor of nuclear factor kappa-B kinase subunit beta (Homo sapiens); settings: at 1 µM
[10] = target: T4, Inhibitor of nuclear factor kappa-B kinase subunit epsilon (Homo sapiens) (UniProt Q14164); settings: at 0.1 µM
T4 sequence (whole entry): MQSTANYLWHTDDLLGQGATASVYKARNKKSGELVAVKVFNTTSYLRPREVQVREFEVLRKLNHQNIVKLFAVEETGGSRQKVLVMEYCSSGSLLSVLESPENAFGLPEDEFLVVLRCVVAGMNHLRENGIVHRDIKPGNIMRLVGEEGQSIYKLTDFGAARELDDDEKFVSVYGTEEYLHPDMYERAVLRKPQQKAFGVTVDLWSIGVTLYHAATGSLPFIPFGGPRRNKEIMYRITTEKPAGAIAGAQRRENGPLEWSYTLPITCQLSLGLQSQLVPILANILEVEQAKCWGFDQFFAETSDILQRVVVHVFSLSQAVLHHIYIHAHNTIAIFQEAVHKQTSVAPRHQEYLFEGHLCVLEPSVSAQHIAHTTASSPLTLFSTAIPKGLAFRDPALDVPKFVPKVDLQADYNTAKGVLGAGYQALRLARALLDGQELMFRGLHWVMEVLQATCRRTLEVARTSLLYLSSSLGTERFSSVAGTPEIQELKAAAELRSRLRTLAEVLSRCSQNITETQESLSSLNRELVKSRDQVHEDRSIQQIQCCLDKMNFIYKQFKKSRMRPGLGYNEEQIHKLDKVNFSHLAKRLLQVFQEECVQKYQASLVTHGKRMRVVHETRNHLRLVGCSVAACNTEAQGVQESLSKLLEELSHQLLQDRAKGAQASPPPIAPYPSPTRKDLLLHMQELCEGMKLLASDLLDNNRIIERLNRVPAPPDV

[11] = target: T4, Inhibitor of nuclear factor kappa-B kinase subunit epsilon (Homo sapiens); settings: at 1 µM
[12] = target: T5, Serine/threonine-protein kinase Nek1 (Homo sapiens) (UniProt Q96PY6); settings: at 0.1 µM
T5 sequence (whole entry): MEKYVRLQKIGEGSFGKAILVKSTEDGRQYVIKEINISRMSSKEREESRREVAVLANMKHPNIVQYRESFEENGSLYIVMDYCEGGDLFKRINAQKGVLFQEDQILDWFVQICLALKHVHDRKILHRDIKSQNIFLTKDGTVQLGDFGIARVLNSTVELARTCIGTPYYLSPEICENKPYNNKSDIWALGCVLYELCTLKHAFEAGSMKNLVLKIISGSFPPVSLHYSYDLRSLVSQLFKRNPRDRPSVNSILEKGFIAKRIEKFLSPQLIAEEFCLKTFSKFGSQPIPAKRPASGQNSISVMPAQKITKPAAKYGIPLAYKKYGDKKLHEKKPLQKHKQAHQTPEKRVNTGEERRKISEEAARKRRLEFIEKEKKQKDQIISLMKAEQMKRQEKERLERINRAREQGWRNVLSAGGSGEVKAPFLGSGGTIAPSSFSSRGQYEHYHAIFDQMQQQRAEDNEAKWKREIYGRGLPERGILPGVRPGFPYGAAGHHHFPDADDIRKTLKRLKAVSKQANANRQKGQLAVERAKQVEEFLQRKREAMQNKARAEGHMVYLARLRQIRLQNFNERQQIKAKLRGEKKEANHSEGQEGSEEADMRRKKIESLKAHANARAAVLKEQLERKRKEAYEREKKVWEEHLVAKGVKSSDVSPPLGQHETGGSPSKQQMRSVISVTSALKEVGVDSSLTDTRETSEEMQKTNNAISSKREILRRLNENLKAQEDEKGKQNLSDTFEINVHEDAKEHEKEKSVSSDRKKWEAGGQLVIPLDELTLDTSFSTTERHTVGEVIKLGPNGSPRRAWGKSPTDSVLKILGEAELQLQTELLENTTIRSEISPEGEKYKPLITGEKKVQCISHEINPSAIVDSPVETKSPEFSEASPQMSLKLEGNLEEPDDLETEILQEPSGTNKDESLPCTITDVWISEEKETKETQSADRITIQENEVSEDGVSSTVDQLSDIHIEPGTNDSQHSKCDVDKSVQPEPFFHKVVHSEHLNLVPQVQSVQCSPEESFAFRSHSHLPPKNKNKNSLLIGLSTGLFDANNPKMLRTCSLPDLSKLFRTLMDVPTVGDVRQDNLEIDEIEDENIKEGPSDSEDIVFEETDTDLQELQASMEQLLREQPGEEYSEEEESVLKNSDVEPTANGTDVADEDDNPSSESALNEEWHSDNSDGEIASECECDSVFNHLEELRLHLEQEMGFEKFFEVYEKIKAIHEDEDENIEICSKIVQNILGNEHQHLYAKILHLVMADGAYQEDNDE

[13] = target: T5, Serine/threonine-protein kinase Nek1 (Homo sapiens); settings: at 1 µM
[14] = target: T6, Serine/threonine-protein kinase Nek2 (Homo sapiens) (UniProt P51955); settings: at 0.1 µM
T6 sequence (whole entry): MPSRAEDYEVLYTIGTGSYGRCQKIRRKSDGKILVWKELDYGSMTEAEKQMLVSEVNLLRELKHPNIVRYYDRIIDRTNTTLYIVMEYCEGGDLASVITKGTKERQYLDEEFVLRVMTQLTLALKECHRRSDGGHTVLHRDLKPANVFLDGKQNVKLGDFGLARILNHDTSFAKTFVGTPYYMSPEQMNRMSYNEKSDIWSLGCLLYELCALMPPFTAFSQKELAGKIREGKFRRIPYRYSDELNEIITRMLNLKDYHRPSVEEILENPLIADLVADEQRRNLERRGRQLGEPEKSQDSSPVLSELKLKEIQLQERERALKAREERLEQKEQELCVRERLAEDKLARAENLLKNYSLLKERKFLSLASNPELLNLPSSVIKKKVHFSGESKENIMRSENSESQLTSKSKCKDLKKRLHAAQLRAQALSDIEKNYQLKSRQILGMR

[15] = target: T6, Serine/threonine-protein kinase Nek2 (Homo sapiens); settings: at 1 µM
[16] = target: Serine/threonine-protein kinase Nek6 (Homo sapiens) (UniProt Q9HC98); settings: at 0.1 µM
[17] = target: Serine/threonine-protein kinase Nek6 (Homo sapiens) (UniProt Q9HC98); settings: at 1 µM
[18] = target: Serine/threonine-protein kinase Nek7 (Homo sapiens) (UniProt Q8TDX7); settings: at 0.1 µM
[19] = target: Serine/threonine-protein kinase Nek7 (Homo sapiens) (UniProt Q8TDX7); settings: at 1 µM
[20] = target: T7, Serine/threonine-protein kinase Nek9 (Homo sapiens) (UniProt Q8TD19); settings: at 0.1 µM;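 note: reported value is the mean percent inhibition of NEK9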
T7 sequence (whole entry): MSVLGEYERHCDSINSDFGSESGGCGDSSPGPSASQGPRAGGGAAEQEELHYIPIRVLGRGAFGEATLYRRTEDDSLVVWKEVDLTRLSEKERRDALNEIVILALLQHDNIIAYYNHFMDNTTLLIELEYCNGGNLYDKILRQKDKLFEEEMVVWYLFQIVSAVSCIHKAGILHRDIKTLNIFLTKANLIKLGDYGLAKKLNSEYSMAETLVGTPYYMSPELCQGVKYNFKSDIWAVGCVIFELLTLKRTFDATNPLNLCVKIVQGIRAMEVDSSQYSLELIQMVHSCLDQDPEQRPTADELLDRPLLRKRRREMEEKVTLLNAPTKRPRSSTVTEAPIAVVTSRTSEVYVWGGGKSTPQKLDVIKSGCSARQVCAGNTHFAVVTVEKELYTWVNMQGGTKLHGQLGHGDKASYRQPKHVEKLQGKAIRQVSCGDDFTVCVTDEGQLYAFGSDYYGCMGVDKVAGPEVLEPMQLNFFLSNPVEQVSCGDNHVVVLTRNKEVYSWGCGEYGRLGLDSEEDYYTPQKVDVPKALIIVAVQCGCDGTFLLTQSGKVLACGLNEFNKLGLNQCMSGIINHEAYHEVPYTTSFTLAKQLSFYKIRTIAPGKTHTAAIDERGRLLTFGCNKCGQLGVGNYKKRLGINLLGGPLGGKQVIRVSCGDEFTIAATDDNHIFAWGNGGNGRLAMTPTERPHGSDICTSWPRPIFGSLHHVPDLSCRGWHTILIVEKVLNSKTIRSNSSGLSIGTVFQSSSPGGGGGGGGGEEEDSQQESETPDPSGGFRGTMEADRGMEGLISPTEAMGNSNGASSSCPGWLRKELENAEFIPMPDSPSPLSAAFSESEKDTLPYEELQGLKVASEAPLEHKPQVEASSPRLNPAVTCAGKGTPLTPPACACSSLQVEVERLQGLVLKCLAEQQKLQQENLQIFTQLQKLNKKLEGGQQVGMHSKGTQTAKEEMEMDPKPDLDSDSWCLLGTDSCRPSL

Sequence of Serine/threonine-protein kinase Nek7 (Homo sapiens) (Q8TDX7 whole entry, looked up): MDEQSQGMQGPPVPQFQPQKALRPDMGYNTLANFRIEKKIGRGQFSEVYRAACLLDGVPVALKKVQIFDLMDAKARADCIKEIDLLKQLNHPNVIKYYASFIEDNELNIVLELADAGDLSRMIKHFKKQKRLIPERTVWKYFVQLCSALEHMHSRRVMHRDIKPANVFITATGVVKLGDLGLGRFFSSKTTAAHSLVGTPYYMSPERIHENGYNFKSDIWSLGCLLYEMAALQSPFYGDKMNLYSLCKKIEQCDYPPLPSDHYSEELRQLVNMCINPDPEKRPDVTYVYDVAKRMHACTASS
Sequence of Serine/threonine-protein kinase Nek6 (Homo sapiens) (Q9HC98 whole entry): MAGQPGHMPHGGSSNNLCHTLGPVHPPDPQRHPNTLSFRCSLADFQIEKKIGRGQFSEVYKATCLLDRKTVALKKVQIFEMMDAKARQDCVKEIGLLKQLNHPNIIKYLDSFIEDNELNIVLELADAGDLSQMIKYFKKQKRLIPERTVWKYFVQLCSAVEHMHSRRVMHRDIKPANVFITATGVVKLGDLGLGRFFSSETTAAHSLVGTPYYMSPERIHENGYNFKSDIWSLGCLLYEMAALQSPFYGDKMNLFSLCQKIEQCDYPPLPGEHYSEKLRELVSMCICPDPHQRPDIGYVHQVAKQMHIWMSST
Sequence of Casein kinase II subunit alpha (Homo sapiens) (P68400 whole entry, looked up): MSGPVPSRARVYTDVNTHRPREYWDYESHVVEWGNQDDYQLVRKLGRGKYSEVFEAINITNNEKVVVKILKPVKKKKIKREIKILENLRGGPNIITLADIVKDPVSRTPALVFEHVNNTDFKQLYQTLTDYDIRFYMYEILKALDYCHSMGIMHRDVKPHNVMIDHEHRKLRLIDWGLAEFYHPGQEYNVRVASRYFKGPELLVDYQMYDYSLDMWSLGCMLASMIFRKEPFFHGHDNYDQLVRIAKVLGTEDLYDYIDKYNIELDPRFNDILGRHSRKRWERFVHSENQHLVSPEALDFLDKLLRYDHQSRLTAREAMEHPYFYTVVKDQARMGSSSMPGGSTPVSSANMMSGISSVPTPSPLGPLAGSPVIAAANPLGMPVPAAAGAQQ
Sequence of Sphingosine kinase 1 (Homo sapiens) (Q9NYA1 whole entry): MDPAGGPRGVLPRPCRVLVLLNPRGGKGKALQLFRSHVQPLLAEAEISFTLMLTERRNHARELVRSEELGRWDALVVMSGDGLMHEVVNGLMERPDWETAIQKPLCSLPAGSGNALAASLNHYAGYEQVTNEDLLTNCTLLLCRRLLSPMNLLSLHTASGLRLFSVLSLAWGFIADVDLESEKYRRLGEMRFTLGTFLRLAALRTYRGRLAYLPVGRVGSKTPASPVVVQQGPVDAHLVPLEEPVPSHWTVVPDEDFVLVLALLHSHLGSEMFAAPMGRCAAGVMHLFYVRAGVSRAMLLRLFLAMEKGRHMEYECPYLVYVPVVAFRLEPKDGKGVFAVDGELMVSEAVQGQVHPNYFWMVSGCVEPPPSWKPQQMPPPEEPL

## Nc1nc(-c2ccc3c(c2)C(=Cc2cc(Br)c(O)c(Br)c2)C(=O)N3)cs1
[1]
  inhibition: -0.49%
[2]
  inhibition: -0.01%
[3]
  inhibition: 0.02%
[4]
  inhibition: 2.7%
[5]
  inhibition: 24.1%
[6]
  inhibition: 9.67%
[7]
  inhibition: 2.3%
[8]
  inhibition: 0.26%
[9]
  inhibition: 0.06%
[10]
  inhibition: -3%
[11]
  inhibition: -0.65%
[12]
  inhibition: -0.4%
[13]
  inhibition: 2.14%
[14]
  inhibition: -0.41%
[15]
  inhibition: 2.78%
[16]
  inhibition: -0.92%
[17]
  inhibition: 3.09%
[18]
  inhibition: 2.05%
[19]
  inhibition: -1.46%
[20]
  inhibition: 2.02%
